Measurements taken from paper PMC5540273 (PLoS ONE, 2017).

Experiments:
Settings in all cases: concentration: 1 μM, replicates: in singlicate; n = 1
CAMK2D = tested on: CAMK2D
CAMK2G = tested on: CAMK2G
CAMK4 = tested on: CAMK4
CAMKK1 = tested on: CAMKK1
CAMKK2 = tested on: CAMKK2
CASK = tested on: CASK
CDC2L1 = tested on: T1, CDC2L1
T1 construct: gene CDK11B

CDC2L2 = tested on: CDC2L2
CDC2L5 = tested on: T2, CDC2L5
T2 construct: gene CDK13

CDK11 = tested on: T3, CDK11
T3 construct: gene CDK19

CDK2 = tested on: CDK2
CDK3 = tested on: CDK3
CDK4-cyclinD1 = tested on: CDK4-cyclinD1
CDK4-cyclinD3 = tested on: CDK4-cyclinD3
CDK4 = tested on: CDK4
CDK5 = tested on: CDK5
CDK7 = tested on: CDK7
CDK8 = tested on: CDK8
CDK9 = tested on: CDK9
CDKL1 = tested on: CDKL1
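Further: KINOMEscan kinase panel screen.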

| SMILES | %Inh (CAMK2D) [%] | %Inh (CAMK2G) [%] | %Inh (CAMK4) [%] | %Inh (CAMKK1) [%] | %Inh (CAMKK2) [%] | %Inh (CASK) [%] | %Inh (CDC2L1) [%] | %Inh (CDC2L2) [%] | %Inh (CDC2L5) [%] | %Inh (CDK11) [%] | %Inh (CDK2) [%] | %Inh (CDK3) [%] | %Inh (CDK4-cyclinD1) [%] | %Inh (CDK4-cyclinD3) [%] | %Inh (CDK4) [%] | %Inh (CDK5) [%] | %Inh (CDK7) [%] | %Inh (CDK8) [%] | %Inh (CDK9) [%] | %Inh (CDKL1) [%] |
| --- | --- | --- | --- | --- | --- | --- | --- | --- | --- | --- | --- | --- | --- | --- | --- | --- | --- | --- | --- | --- |
| FC(F)(F)c1ccc(-c2cc(-c3c[nH]nc3-c3ccccn3)ccn2)cc1 [GW599550] | 12 | 27 | 0 | 11 | 23 | 0 | 0 | 26 | 0 | 17 | 2 | 20 | 11 | 0 | 35 | 0 | 0 | 32 | 0 | 2 |
| OCCOCCn1ccc2ncnc(Nc3ccc(Oc4cccc(Cl)c4)c(Cl)c3)c21 | 0 | 0 | 0 | 0 | 0 | 0 | 0 | 0 | 0 | 0 | 0 | 0 | 0 | 0 | 0 | 0 | 0 | 0 | 0 | 0 |
| Cl.c1ccc(Cn2ncc3cc(Nc4ncnc5ccccc45)ccc32)cc1 [GW273749] | 31 | 25 | 0 | 3 | 32 | 5 | 0 | 19 | 0 | 4 | 7 | 0 | 0 | 11 | 15 | 0 | 1 | 0 | 0 | 0 |
| CCCc1ccc(S(=O)(=O)NC2CCN(c3ccnc(Nc4ccc(OC)cc4)n3)C2)cc1 (stereo not shown) [GSK1379737] | 4 | 4 | 0 | 0 | 0 | 22 | 0 | 0 | 0 | 17 | 0 | 16 | 25 | 0 | 37 | 0 | 0 | 50 | 0 | 6 |
| Fc1cccc(COc2ccc(Nc3ncnc4nn5ccccc5c34)cc2Cl)c1 [GW689066] | 0 | 10 | 0 | 5 | 0 | 0 | 0 | 0 | 0 | 2 | 0 | 0 | 13 | 0 | 33 | 0 | 0 | 37 | 0 | 0 |
| CSc1ccc(NC2=C(c3ccccc3Cl)C(=O)NC2=O)cc1 [SB-342411] | 28 | 36 | 0 | 5 | 25 | 26 | 0 | 0 | 0 | 0 | 10 | 26 | 61 | 30 | 0 | 0 | 43 | 7 | 0 | 13 |
| FC(F)(F)c1cc(Nc2nccc(-c3c(-c4ccc(Cl)cc4)nn4ncccc34)n2)ccc1Cl [GW829351] | 0 | 0 | 0 | 2 | 0 | 11 | 0 | 0 | 0 | 0 | 0 | 34 | 0 | 0 | 0 | 0 | 0 | 58 | 0 | 0 |
| CCn1c(-c2ccncc2)nc2cnccc21 [SB-735216] | 0 | 0 | 0 | 0 | 4 | 5 | 9 | 0 | 28 | 18 | 5 | 1 | 0 | 0 | 45 | 0 | 6 | 0 | 0 | 12 |
| Nc1nc(-c2ccc3c(N)n[nH]c3c2)cc(N2CCCCC2)n1 [GSK2228768] | 0 | 25 | 0 | 0 | 6 | 15 | 0 | 0 | 0 | 0 | 6 | 17 | 0 | 0 | 0 | 0 | 0 | 0 | 0 | 20 |
| CS(=O)(=O)CCNCc1ccc(-c2ccc3ncnc(Nc4ccc(OCc5ccccc5)c(Cl)c4)c3c2)o1.Cl [GW574783] | 4 | 11 | 0 | 0 | 0 | 3 | 0 | 0 | 0 | 15 | 5 | 10 | 21 | 0 | 0 | 0 | 0 | 43 | 0 | 0 |
| Fc1ccc(Nc2nccc(-c3c(-c4ccc(Cl)cc4)nn4ncccc34)n2)cc1F [GW829058] | 0 | 2 | 0 | 2 | 5 | 26 | 6 | 11 | 30 | 18 | 13 | 18 | 62 | 12 | 19 | 34 | 42 | 0 | 12 | 17 |
